What all share (experiment): modulators of BK channel variants, profiling panel, selectivity assay, cell-based, U2OS BacMam, thallium flux, beta subunits (AID 1259406);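 also: initial slope of Thallos dye fluorescence rise after thallium is added; log ratio against the mean of 0.3% DMSO vehicle wells on the same plate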
One test deals with F380Y. To be noted: at 30 µM.
A further test concerns F380Y/beta1. To be noted: at 30 µM.
In the next test the test system is F380Y/beta2Delta. Conditions: at 30 µM.
The subject of the next test is F380Y/beta4. Conditions: at 30 µM.
Test [1] concerns the target Calcium-activated potassium channel subunit alpha-1 (Homo sapiens) + Leucine-rich repeat-containing protein 26 (Homo sapiens) (UniProt Q12791+Q2I0M4). Conditions: F380Y/Slo1WT/gamma1, at 30 µM.
The subject of another test is R275C. To be noted: at 30 µM.
A further test has as its system R275C/beta1. To be noted: at 30 µM.
In another test the test system is R275C/beta2Delta. Conditions: at 30 µM.
The test system of a further test is R275C/beta4. To be noted: at 30 µM.
In another test the test system is R275C/Slo1WT/beta2. To be noted: at 30 µM.

“And” between values parts separate entries of the source, which are not always exact repeats. Identical values can stand only once. A number with no mark means an inactive call. The source made the active and inactive calls.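 The calls were made as follows: active = thallium flux through the channel raised or lowered by more than 3 SD from vehicle-only wells, actives on both sides; inactive = the rest.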

Calcium-activated potassium channel subunit alpha-1 (Homo sapiens) + Leucine-rich repeat-containing protein 26 (Homo sapiens), sequence (Q2I0M4 whole entry, looked up, one chain of several): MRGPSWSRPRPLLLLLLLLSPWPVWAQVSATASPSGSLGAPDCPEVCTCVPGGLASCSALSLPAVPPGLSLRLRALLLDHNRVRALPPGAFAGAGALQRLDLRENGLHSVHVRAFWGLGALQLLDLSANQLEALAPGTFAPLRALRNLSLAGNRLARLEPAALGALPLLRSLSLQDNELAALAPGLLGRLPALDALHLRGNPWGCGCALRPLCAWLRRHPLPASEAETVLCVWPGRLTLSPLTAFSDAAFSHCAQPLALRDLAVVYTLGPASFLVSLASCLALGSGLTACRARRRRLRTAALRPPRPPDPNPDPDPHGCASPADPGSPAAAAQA

Take `Nc1nnc(-c2cccc(Cl)c2Cl)c(N)n1`: the log fold change Tl+ flux in the test on F380Y was -0.00765; with F380Y/beta1, -0.046; in the test with F380Y/beta2Delta, -0.0167; with F380Y/beta4, -0.0171; in test [1], 0.000443; in the test on R275C, 0.00303. Further, the log fold change Tl+ flux in the test with R275C/beta1 is 0.00854; in the test with R275C/beta2Delta it was 0.0465; in the test on R275C/beta4, -0.0247; in the test on R275C/Slo1WT/beta2 it was -0.000749.
On to `Cn1c(NCCN(CCO)CCCc2ccc([N+](=O)[O-])cc2)cc(=O)n(C)c1=O`, for which the log fold change Tl+ flux in the test on F380Y was -0.0604; in the test on F380Y/beta1, -0.0554; in the test on F380Y/beta2Delta it was -0.007; with F380Y/beta4, -0.0379; in test [1], 0.0127; in the test on R275C, -0.128 (active). In addition, the log fold change Tl+ flux with R275C/beta1 was -0.0368; with R275C/beta2Delta, 0.012; in the test on R275C/beta4, -0.00107; in the test with R275C/Slo1WT/beta2 it was 0.0338.
Turning to `CC(=O)Nc1ccc(CC(=O)O)cc1`, the log fold change Tl+ flux is -0.0209 with F380Y; -0.00468 with F380Y/beta1; -0.0235 in the test on F380Y/beta2Delta; -0.0309 in the test with F380Y/beta4; -0.0302 in test [1]; -0.0367 in the test with R275C. For the same compound, the log fold change Tl+ flux in the test on R275C/beta1 is -0.0357; in the test on R275C/beta2Delta, -0.0277; with R275C/beta4, -0.0244; in the test with R275C/Slo1WT/beta2, -0.00738.
Take `CC(C)NCC(O)COc1ccc(CCOCC2CC2)cc1` (stereo not given): the log fold change Tl+ flux was -0.00418 in the test on F380Y; 0.0244 with F380Y/beta1; 0.0281 in the test with F380Y/beta2Delta; 0.0205 in the test on F380Y/beta4; -0.00804 in test [1]; 0.0179 in the test on R275C. Besides, the log fold change Tl+ flux is 0.00923 with R275C/beta1, -0.0652 in the test on R275C/beta2Delta, -0.0167 in the test with R275C/beta4 and -0.00955 in the test on R275C/Slo1WT/beta2.
Take `COc1ccccc1OCC(O)CN1CCN(CC(=O)Nc2c(C)cccc2C)CC1` (stereo not given): the log fold change Tl+ flux with F380Y is 0.091; with F380Y/beta1, 0.0232; with F380Y/beta2Delta, 0.0304; in the test on F380Y/beta4, -0.01; in [1] it was -0.0153; in the test with R275C, -0.0477. For the same compound, the log fold change Tl+ flux in the test with R275C/beta1 was 0.0435; with R275C/beta2Delta, 0.00123; with R275C/beta4, 0.0205; in the test on R275C/Slo1WT/beta2 it was 0.0142.
Take `CC(C)(C)C(O)/C=C/c1ccc2c(c1)OCO2` (stereo not given): the log fold change Tl+ flux with F380Y is -0.0156; in the test with F380Y/beta1 it was 0.105 (active); in the test with F380Y/beta2Delta it was -0.034; with F380Y/beta4 it was 0.0193; in test [1] it was 0.00833; in the test with R275C it was -0.0106. In addition, the log fold change Tl+ flux was 0.0195 in the test with R275C/beta1, -0.0731 with R275C/beta2Delta, -0.0258 in the test on R275C/beta4 and -0.0107 in the test on R275C/Slo1WT/beta2.
For `NS(=O)(=O)Cc1noc2ccccc12`, the log fold change Tl+ flux is 0.00455 in the test with F380Y; -0.0156 in the test with F380Y/beta1; -0.0343 in the test with F380Y/beta2Delta; -0.0562 in the test on F380Y/beta4; 0.00637 in [1]; -0.021 in the test on R275C. In addition, the log fold change Tl+ flux with R275C/beta1 was 0.0189; in the test on R275C/beta2Delta, -0.0477; with R275C/beta4, 0.00838; in the test on R275C/Slo1WT/beta2, -0.0027.
As for `COc1cc2nc(N3CCN(C(=O)C4CCCO4)CC3)nc(N)c2cc1OC` (stereo not given), the log fold change Tl+ flux is 0.0434 in the test with F380Y; -0.102 with F380Y/beta1; -0.00319 in the test with F380Y/beta2Delta; 0.00186 in the test with F380Y/beta4; -0.0172 in test [1]; 0.0113 with R275C. Moreover, the log fold change Tl+ flux is -0.0224 with R275C/beta1, -0.0771 in the test on R275C/beta2Delta, -0.0968 in the test with R275C/beta4 and -0.0619 in the test with R275C/Slo1WT/beta2.
Consider `NC(=O)OCC(COC(N)=O)c1ccccc1`, for which the log fold change Tl+ flux in the test on F380Y was -0.103; in the test with F380Y/beta1 it was -0.0115; in the test on F380Y/beta2Delta, 0.0149; in the test on F380Y/beta4 it was 0.0205; in test [1], 0.0713; in the test with R275C, -0.054. Further, the log fold change Tl+ flux with R275C/beta1 is 0.0281; in the test on R275C/beta2Delta it was 0.019; in the test with R275C/beta4, -0.0181; in the test on R275C/Slo1WT/beta2 it was 0.0103.
Consider `CCC(=O)O[C@]1(C(=O)SCF)[C@H](C)C[C@H]2[C@@H]3C[C@H](F)C4=CC(=O)C=C[C@]4(C)[C@@]3(F)[C@@H](O)C[C@@]21C`, for which the log fold change Tl+ flux in the test on F380Y is 0.0283; with F380Y/beta1, -0.0132; in the test with F380Y/beta2Delta, 0.0505; in the test with F380Y/beta4, 0.0435; in test [1] it was 0.0105; in the test with R275C, -0.00436. Besides, the log fold change Tl+ flux in the test with R275C/beta1 was -0.000971; in the test on R275C/beta2Delta it was 0.027; with R275C/beta4, 0.00493; with R275C/Slo1WT/beta2 it was 0.0478.
Turning to `CC(=O)Oc1ccccc1C(=O)Nc1ncc([N+](=O)[O-])s1`, the log fold change Tl+ flux with F380Y is -0.199 (active); with F380Y/beta1, 0.0346; in the test with F380Y/beta2Delta it was -0.0604; in the test on F380Y/beta4, -0.0482; in test [1], 0.139 (active); with R275C, -0.00393. Besides, the log fold change Tl+ flux in the test with R275C/beta1 is 0.0452; with R275C/beta2Delta it was 0.237 (active); in the test with R275C/beta4 it was 0.0513; with R275C/Slo1WT/beta2, 0.00625.
As to `CCOC(=O)[C@H](CCc1ccccc1)N[C@@H](C)C(=O)N1[C@H](C(=O)O)C[C@@H]2CCC[C@@H]21`, the log fold change Tl+ flux was -0.0209 and 0.0487 in the test with F380Y; -0.00638 and 0.058 with F380Y/beta1; 0.0153 and 0.0206 with F380Y/beta2Delta; 0.00789 and 0.00803 in the test on F380Y/beta4; -0.0126 and 0.00594 in [1]; 0.0107 and 0.01 in the test with R275C. In addition, the log fold change Tl+ flux is -0.0118 and -0.0507 in the test on R275C/beta1; -0.0152 and 0.00655 with R275C/beta2Delta; 0.00822 and 0.0154 with R275C/beta4; -0.0515 and 0.000239 with R275C/Slo1WT/beta2.
Take `COC(=O)CCc1ccc(OCC(O)CNC(C)C)cc1` (stereo not given): the log fold change Tl+ flux was -0.0174 in the test on F380Y; 0.0192 in the test on F380Y/beta1; 0.0184 in the test on F380Y/beta2Delta; -0.0155 in the test with F380Y/beta4; -0.00535 in test [1]; -0.0168 in the test on R275C. For the same compound, the log fold change Tl+ flux in the test on R275C/beta1 was 0.0198; in the test with R275C/beta2Delta it was 0.0115; in the test with R275C/beta4 it was 0.0115; with R275C/Slo1WT/beta2, 0.0231.

The values are drawn from PubChem BioAssay.
